# Reference: PubChem BioAssay (NCI)
# Compounds without any hit were thinned out: in the full panel of roughly 83,000, 20% have a hit.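 For each line, cells grew in 96-well plates with the test compound present at a single concentration for 48 hours.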 The source made the active and inactive calls.
# Test system: T-47D breast
# Assay: NCI-60 one-dose screen, 48 h (100 = growth as untreated, 0 = no growth, -100 = all killed)
# Conditions: 10 µM unless noted
# Experimental: Growth inhibition of the T-47D human tumor cell line is measured as a screen for anti-cancer activity. Cells are grown in 96 well plates and exposed to the test compound for 48 hours. Compounds are tested at a single concentration, which is 10^-5 M for most compounds. The reported endpoint is percent growth (GI% or GIPRCNT), where numbers from 0 - 100% represent growth inhibition, and numbers from -100% - 0 represent cell death. For example, a value of 40 represents 60% growth inhibition. A value of 0 means no net growth occurred over the course of the experiment. A value of -40 indicates 40% of cells at the beginning of the experiment died by the end of the experiment. A value of -100 means all cells are dead at the end of the experiment.
# NCI-60 Human Tumor Cell Lines Screen was performed using the standard one-dose NCI protocol, which is described in more detail at https://dtp.cancer.gov/discovery_development/nci-60/default.htm.
# Compounds with GIPRCNT values below 10 were considered active. Activity score was based on GIPRCNT using the following formula: […]
# Score is 0 for GIPRCNT values of 100 or above, 50 for GIPRCNT values of 0, and 100 for GIPRCNT values of -100.
row,Structure (SMILES),growth
1,CCCCCCCCCCCCCC[P+](CCCCCC)(CCCCCC)CCCCCC,-14.8% (active)
2,CCCCCCCCC(CO)NCCc1ccccc1 (stereo not given),96% (inactive)
3,COc1cc([C@@H]2c3cc4c(cc3[C@H](OC(C)=O)[C@H]3COC(=O)[C@@H]23)OCO4)cc(OC)c1OC,99.2% (inactive)
4,O=C1NC(=O)C(=Cc2cn(CCCCCCn3c4ccccc4c(=O)c4ccccc43)c3ccccc23)C(=O)N1,60.6% (inactive)
5,NC(N)=N/N=C\c1c[nH]c2ccc(Br)cc12,36.6% (inactive)
6,COc1cc2c(cc1OCCCCCn1c(-c3ccco3)nc3ccccc31)N=C[C@@H]1CCCN1C2=O,27.8% (inactive)
7,CC(=O)OC1CCC2C3CCC4=C/C(=N/OC(=O)c5ccc(N(CCCl)CCCl)cc5)CCC4(C)C3CC(C)C12 (stereo not given),43.8% (inactive)
8,CN1C(=O)C(=Cc2cn(CCCCCCn3c4ccccc4c(=O)c4ccccc43)c3ccccc23)C(=O)N(C)C1=O,75% (inactive)
9,CC[C@H](C)[C@@H]([C@@H](CC(=O)N1CCC[C@H]1[C@H](OC)[C@@H](C)C(=O)N[C@H](C)[C@@H](O)c1ccccc1)OC)N(C)C(=O)[C@@H](NC(=O)[C@@H](NC)C(C)C)C(C)C,87.3% (inactive)
10,CC1=C(CCCOC(=O)[C@H](N)CC(C)C)C2=C(C)C3(CC3)[C@@](C)(O)C(=O)C2=C1,5.21% (active)
11,O=C1C2CCC1C(N1CCCC1)CC2 (stereo not given),106% (inactive)
12,C[C@@]1(CCCCCCCCCc2ccc(O)cc2)C[C@]2(C)OC(=O)C[C@@H]2OO1,83.9% (inactive)
13,C[Se]C(=O)c1ccccc1OC(C)=O,89.1% (inactive)
14,COC(=O)[C@@H](C)C[C@H](Cc1ccccc1)NC(=O)c1csc(CC[C@H](C(C)C)N(C)C(=O)[C@@H](NC(=O)[C@H]2CCCCN2C)C(C)C)n1,56.8% (inactive)
15,CC(=O)O[C@@H]1CC[C@]2(C)[C@H]3CC[C@]4(C)C(=O)CC[C@H]4[C@@H]3C[C@@H]3SC(N)=N[C@@]32C1,65.8% (inactive)
16,CN(C)C(=O)Oc1ccccc1-c1ccccc1,93.3% (inactive)
17,CO[C@H]1CC[C@@]2(C)C(=CC[C@@H]3[C@@H]2CC[C@]2(C)C(=O)C(=O)C[C@@H]32)C1,97.1% (inactive)
18,CN1C(=O)C23CC4(C56CC78SSC(CO)(C(=O)N7C5Nc5ccccc56)N(C)C8=O)c5ccccc5NC4N2C(=O)C1(CO)SS3 (stereo not given),-92.4% (active)
19,Clc1ccc2nnnn2n1,57.4% (inactive)
20,C=C(C)[C@@]12OC3(/C=C/C=C/CCCCC)O[C@@H]1[C@@H]1[C@@H]4O[C@]4(CO)[C@@H](O)[C@]4(O)C(=O)C(C)=C[C@H]4[C@@]1(O3)[C@H](C)[C@H]2OC(=O)c1ccccc1,81.7% (inactive)

row,Structure (SMILES),growth
1,CCC(C)(C)[C@H](NC(=O)[C@H]1CCCCN1C)C(=O)N(C)[C@H](C[C@@H](OC(C)=O)c1nc(C(=O)N[C@@H](Cc2ccccc2)C[C@H](C)C(=O)O)cs1)C(C)C,76.7% (inactive)
2,COc1ccc(Nc2ccc([N+](=O)[O-])cc2[N+](=O)[O-])cc1CN(CCCl)CCCl,22.6% (inactive)
3,COc1cccc(C=NC(Cc2cnc[nH]2)C(=O)O)c1O (stereo not given),108% (inactive)
4,CC12CCC3C(CCC4=CC(=O)CCC43CF)C1CCC2=O (stereo not given),39.4% (inactive)
5,ClCCN(CCCl)Cc1ccc(Nc2ccnc3cc(Cl)ccc23)cc1,36.2% (inactive)
6,COC(=O)[C@@H](C)C[C@H](Cc1ccccc1)NC(=O)c1nc([C@@H](C[C@H](C(C)C)N(C)C(=O)[C@@H](NC(=O)[C@H]2CCCCN2C)C(C)C)OC(C)=O)sc1C(C)C,53.1% (inactive)
7,CC(=O)[O][Hg][c]1c(N)c(C)cc(C)c1F,-20% (active)
8,CC(C)(N)Cc1ccccc1,107% (inactive)
9,Cc1cc(-c2nc3cc(F)ccc3[se]2)cc(F)c1N,14.2% (inactive)
10,CCOP(=O)(NC[C@H]1O[C@](O)(CO)[C@@H](O)[C@@H]1O)OCC,98.1% (inactive)
11,CC[C@H](C)[C@H](NC(=O)C12C3C4C1C1C2C3C41NC)C(=O)N(C)[C@H](C[C@@H](OC(C)=O)c1nc(C(=O)N[C@@H](Cc2ccccc2)C[C@H](C)C(=O)OC)cs1)C(C)C (stereo not given in full),40.5% (inactive)
12,CN1CC(=O)N(O)C1(C)c1cccnc1 (stereo not given),93.4% (inactive)
13,Cc1ccc(C(=O)NCCCOc2ccc(N3C(N)=NC(N)=NC3(C)C)cc2Cl)cc1S(=O)(=O)F,104% (inactive)
14,CCC1CC(O)c2c(O)c3c(c(O)c2C1O)C(=O)c1cccc(O)c1C3=O (stereo not given) (tested in a mixture with another compound),-14.1% (active)
15,COC(=O)[C@H](Cc1ccccc1)NC(=O)c1csc([C@@H](C[C@H](C(C)C)N(C)C(=O)[C@@H](NC(=O)[C@H]2CCCN2C)C2CC2)OC(C)=O)n1,54.5% (inactive)
16,CC1CN1CCCCN1CC1C (stereo not given),101% (inactive)
17,CCC1CN1CCCCN1CC1CC (stereo not given),92.1% (inactive)
18,COP(=S)(N1CC1)N1CC1,94.8% (inactive)
19,CC1(C)N=C(N)N=C(N)N1c1cccc(CCCCc2ccc(Cl)c(S(=O)(=O)F)c2)c1,86.6% (inactive)
20,COC(=O)[C@@H](C)C[C@H](Cc1ccccc1)NC(=O)c1cccc([C@@H](C[C@H](C(C)C)N(C)C(=O)[C@@H](NC(=O)[C@H]2CCCCN2C)C(C)C)OC(C)=O)n1,47.1% (inactive)
